# Screening data: PubChem BioAssay, several laboratories
# eIF4H FP inh: human eIF4H binding inhibitors, primary screen, translation initiation inhibitor project, biochemical, uHTS, fluorescence polarization; Eukaryotic translation initiation factor 4H (Homo sapiens), Q15056; eIF4H fluorescence polarization binding assay; inhibition, % at 35 µM; hit rate 0.94% among 290,000; AID 2012, 2009;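 also: calls also rest on retests at 20 µM and on dose response follow-up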
# eIF4E 4G PPI: eIF4E–eIF4G protein interaction inhibitors, primary screen, biochemical, uHTS, TR-FRET, eIF4GI fragment. hit rate 0.37% among 220,000. Eukaryotic translation initiation factor 4E (Mus musculus) + Eukaryotic translation …. inhibition, % at 21.7 µM. TR-FRET eIF4E-eIF4GI(517-606) binding, 2 h. AID 782, 2007;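 active = inhibition above about 30%, limit read from the data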;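 also: 0% = full FRET control wells and 100% = background wells lacking eIF4GI fragment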
# PABP polyA inh: PABP poly(A) RNA binding inhibitors, primary screen, biochemical, fluorescence polarization, uHTS; Polyadenylate-binding protein 1 (Homo sapiens), P11940; calls only at 35 µM; hit rate 1% among 290,000; AID 2014, 2009;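 also: calls also rest on retests at 20 µM and on dose response follow-up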
# PERK inhibitor: block of dimerizer-induced PERK translation repression, primary screen, PERK inhibitor project, CHO PERK-DD cells, SEAP luminescence, HTS. Eukaryotic translation initiation factor 2-alpha kinase 3 (Homo sapiens), Q9NZJ5. CHO PERK-DD fusion, SEAP luminescence translation reporter. inhibition, % at 5.6 µM. hit rate 0.17% among 220,000;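 active = inhibition above the mean inhibition of all tested compounds plus 3 SD, set separately per screening campaign, cut at about 2.9% in these data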;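 also: PERK kinase domain activated by AP20187 dimerizer at 100 nM; 0% = DMSO with dimerizer and 100% = rapamycin at 8.4 µM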
# PABP1 MLLE inh: inhibitors of PABP1 MLLE–PAM2 peptide binding, primary screen, biochemical, fluorescence polarization, FITC-PAM2, GST-MLLE; hit rate 0.36% among 360,000; Polyadenylate-binding protein 1 (Homo sapiens), P11940; inhibition, % at 20 µM; AID 588489, 2011; in the data active = inhibition above about 35%, passing the limit was not always enough;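 also: plate controls were DMSO wells with GST-MLLE for no effect and wells lacking GST-MLLE protein for full effect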
# The depositor's hits bear a star; i = inactive; ? = inconclusive; / = no result given; + = active, no number. The list is not random: actives were taken first. Their share in the collection is about 1.6%. Unless noted, no rule for the calls is given here.
SMILES,eIF4H FP inh,eIF4E 4G PPI,PABP polyA inh,PERK inhibitor,PABP1 MLLE inh
Cc1nc2c(c(=O)[nH]1)C(c1ccc([N+](=O)[O-])cc1)c1c(c3ccccc3oc1=O)O2 (stereo not drawn),-2.8,-8.7,i,2.1,/
O=C1c2ccccc2C(=O)N1Cc1nc2ccccc2c(=O)n1-c1ccccn1,1.5,31.1*,i,1.6,-7.9
O=C(O)Cn1cc(/C=C2\C(=O)NC(=O)N(Cc3ccco3)C2=O)c2ccccc21,?,3.0,+,1.6,-26.6
Cc1[nH]c2ccccc2c1C(=O)C(=O)N1CC2CC(C1)c1cccc(=O)n1C2 (stereo not drawn),1.8,-3.2,i,0.5,2.9
O=C1NC(=O)C(=Cc2ccccc2[N+](=O)[O-])C(=O)N1,/,/,/,/,30.9
Cc1ccc(/C=C2/C(=O)NC(=O)N(C)C2=O)cc1,?,1.0,+,0.6,15.3
O=C1c2ccccc2-c2cc3ccccc3cc21,/,/,/,/,46.2*
Cn1cccc1/C=C1/C(=O)NC(=O)N(Cc2ccccc2)C1=O,?,4.5,i,0.0,-9.7
Cn1cccc1/C=C1\C(=O)NC(=O)N(Cc2ccccc2)C1=O,?,-6.0,+,1.1,-16.5
C=CCn1c(O)c(C(CC)=Nc2ccc(N(C)C)cc2)c(=O)[nH]c1=O,8.3,5.1,i,-0.8,6.7
O=c1cc(C(F)(F)F)c2cc3c4c(c2o1)CCCN4CCC3,?,-1.1,+,-0.4,i
CC(NC(=O)Cc1cccc2ccccc12)C(=O)N1CCC(=O)CC1 (stereo not drawn),-14.8,0.1,i,-0.6,7.0
CC1CN1P(=O)(Oc1ccccc1)N1CC1C (stereo not drawn),/,/,/,/,-4.3
COc1ccc2[nH]c(C)c(CCNCc3cc(OC)c4c(c3)OCO4)c2c1,/,/,/,/,-1.4
Cc1ccccc1N1C(=O)/C(=C/c2ccco2)C(=O)NC1=S,75.3*,/,+,/,/
O=C1NC(=O)C(=Cc2csc3ccccc23)C(=O)N1,37.9,7.0,i,0.2,40.7*
Cc1ccc(OC(=O)N(C)C[C@@H]2OCc3cnnn3CCCC(=O)N([C@@H](C)CO)C[C@@H]2C)cc1,/,/,/,/,10.4
COC(=O)C1=C(c2ccc(F)cc2OCc2ccccc2)C[C@@H]2CC[C@H]1N2C(=O)NCC1CC1,/,/,/,/,16.3
CN(C)[C@@H]1C(=O)C(C(N)=O)=C(O)[C@@]2(O)C(=O)C3=C(O)c4c(O)ccc(Cl)c4[C@@](C)(O)C3C[C@@H]12 (stereo partly drawn),64.0,3.5,i,-0.7,7.7
Cc1nn(CC(C)C)c(Cl)c1C(=O)NC1CCC(C)CC1 (stereo not drawn),/,/,/,/,-9.4
CCc1ccccc1N1C(=O)NC(=O)/C(=C\c2cc(C)n(C)c2C)C1=O,66.0*,3.0,?,0.5,-4.2
C/C=C(\C)C(=O)OC1C(C)=C2C(C1OC(=O)CCCCC)C(C)(OC(C)=O)CC(OC(=O)CCC)C1(O)C2OC(=O)C1(C)O (stereo not drawn),23.8,-10.6,i,/,/
CNC(=O)O/N=C/c1nn(C(=O)C(C)(C)C)cc1Br,-8.7,1.6,i,3.2*,-1.9
O=c1[nH]c(=O)n(-c2cccc3ccccc23)c(O)c1/C=N/N1CCCCC1c1cccnc1 (stereo not drawn),89.0*,1.9,+,0.4,-122.4
Cn1cc(C=C2C(=O)NC(=O)NC2=O)c2ccccc21,?,/,?,/,i
SMILES,eIF4H FP inh,eIF4E 4G PPI,PABP polyA inh,PERK inhibitor,PABP1 MLLE inh
COc1ccc(/C=C/C(=O)c2c(O)n(CCC3=CCCCC3)c(=O)[nH]c2=O)cc1OC,-6.6,-6.2,?,0.2,-80.2
CCC(C)N=Cc1c(O)n(-c2ccccc2)c(=O)[nH]c1=O (stereo not drawn),-4.8,0.9,i,-0.2,45.6*
CN(C)C1C(=O)C(C(N)=O)=C(O)C2(O)C(=O)C3=C(O)c4c(O)cccc4C(C)(O)C3CC12 (stereo not drawn),81.3*,/,+,/,0.1
CCOP(=O)(OCC)/C(C#N)=C/c1ccc(Br)cc1,3.2,0.3,i,0.5,10.9
CCCCCCNC(=O)N[C@@H](Cc1ccc(O)cc1)C(=O)NCCC[C@H]1CN2C(=NC[C@H]2C)N1CC1CCC1,-1.8,8.2,i,/,/
O=C1NC(=O)N(Cc2ccccc2)C(=O)/C1=C\c1ccco1,?,1.6,i,0.2,-56.9
O=S1(=O)CCN(CCc2c[nH]c3ccccc23)CC1,+,-4.8,+,0.5,8.2
Cn1cccc1C1CCCN1CC(=O)Nc1ccc(C#N)c(Cl)c1 (stereo not drawn),/,/,/,/,-8.1
CC(C)c1ccc(N2C(=O)CC(=O)NC2=O)cc1,?,/,+,/,-47.3
O=C(NC(=S)N1C[C@H]2C[C@H](C1)c1cccc(=O)n1C2)c1ccc(Cl)cc1,4.0,/,i,/,42.4*
CC(=O)Nc1ccc(CC(=O)N2CCN(Cc3ccccc3)CC2)cc1,81.7*,/,+,/,2.3
O=c1[nH]c(=O)n(-c2ccc(F)cc2)c(O)c1C=Nc1ccccc1N1CCCC1,63.8*,-40.6,+,0.6,-57.9
Cc1c(C)c2ccc(OCC(=O)N3C[C@H]4C[C@@H](C3)c3cccc(=O)n3C4)c(C)c2oc1=O,-2.3,/,i,/,17.4
O=C1C=C(N2CC2)c2ccccc2C1=O,/,/,/,/,35.5
CCCCN1C(=O)/C(=C\c2ccco2)C(=O)N(CCc2ccccc2)C1=O,?,14.9,+,0.7,-36.2
Cc1cc(C=C2C(=O)NC(=O)NC2=O)c(C)n1-c1ccc2c(c1)OCO2,65.2,1.0,i,0.0,-15.0
Cc1cc(/C=C2/C(=O)NC(=O)N(C)C2=O)c(C)n1-c1ccccc1,68.7,2.1,+,0.6,-12.3
CC1=CC(=O)NP(=O)(Oc2ccc3ccccc3c2)N1 (stereo not drawn),-7.1,80.6*,i,1.5,10.6
Cc1ccc(-n2c(O)c(C=Nc3ccc(S(=O)(=O)N(C)C)cc3)c(=O)[nH]c2=O)cc1,?,3.2,+,1.3,-3.2
COc1ccc(/C=C2/C(=O)NC(=O)N(c3ccc(C)c(C)c3)C2=O)cc1CN1C(=O)c2ccccc2C1=O,50.1*,3.8,+,0.6,27.0
COC(=O)C1=C(c2ccc(Cl)c(C(F)(F)F)c2)C[C@@H]2CC[C@H]1N2C(=O)NCCOc1ccc(OC)cc1,/,/,/,/,6.7
O=C(N/N=C/c1c(O)n(Cc2ccco2)c(=O)[nH]c1=O)c1ccccc1O,53.2*,-0.5,i,0.6,-57.5
COc1cccc(N2C(=O)CC(=O)NC2=O)c1,76.6*,4.0,+,0.2,-15.4
CCCC(=O)N(C)C1=Nc2ccc(Cl)cc2C(c2ccccc2)=[N+]([O-])C1,4.4,0.1,i,-0.1,7.0
